Laboratory results as given in PubChem BioAssay (NCATS).
Inconclusive results are not listed. Active and inactive are the calls of the source. Calls follow the shape of the dose curve; as a rule, active = well fitted cell-killing curve with a large enough effect; inconclusive = small, poorly fitted or top-dose-only effect, or effect the other way; inactive = flat fitted curve, though single readings scatter.

How the values were obtained:
Assay in all cases: Primary qHTS to identify gynecologic anti-cancer compounds using libraries of approved drugs and bioactive compounds (AID 1345084); also: nearly all actives have a fitted effect of over 55% in size
Hek293T = conditions: Gynecologic cancer cell panel viability, ATPlite luminescence, 48 h, control line for the selectivity index; series mostly up to 57.5 µM
In short: (§1)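 Luminescence from the ATPlite ATP-monitoring reagent indicates viable cell number; lower signal means cytotoxicity. Cells received compound 16 h after seeding and were exposed for 48 h across five concentrations.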

JEG-3 = conditions: Gynecologic cancer cell panel viability, ATPlite luminescence, 48 h; series mostly up to 57.5 µM
In short: as §1

OV90 = conditions: Gynecologic cancer cell panel viability, ATPlite luminescence, 48 h; series mostly up to 57.5 µM
In short: as §1

PA-1 = conditions: Gynecologic cancer cell panel viability, ATPlite luminescence, 48 h; series mostly up to 57.5 µM
In short: as §1

Tov-21-G = conditions: Gynecologic cancer cell panel viability, ATPlite luminescence, 48 h; series mostly up to 57.5 µM
In short: as §1

Tov112D = conditions: Gynecologic cancer cell panel viability, ATPlite luminescence, 48 h; series mostly up to 57.5 µM
In short: as §1
% is scaled to controls: 0 for no effect and ±100 for the full control effect.

COC(=O)[C@@H]1C2CC3c4[nH]c5ccccc5c4CCN3CC2CC[C@@H]1O (stereo partly specified)
inactive: Potency (Hek293T) | Potency (JEG-3) | Potency (OV90) | Potency (PA-1) | Potency (Tov-21-G) | Potency (Tov112D)

CC[C@@H](c1ccc(F)c(F)c1)n1c(C(=O)OC)c(-c2ccno2)[nH]c1=S
inactive: Potency (Hek293T) | Potency (JEG-3) | Potency (OV90) | Potency (PA-1) | Potency (Tov-21-G) | Potency (Tov112D)

O=C(O)c1cnn(-c2nc3cc(OC(F)(F)F)c(Cl)cc3[nH]2)c1
inactive: Potency (Hek293T) | Potency (JEG-3) | Potency (OV90) | Potency (PA-1) | Potency (Tov-21-G) | Potency (Tov112D)

COc1ccc(C(OC2OC(CO)C(O)C(O)C2O)C(C)O)cc1 (stereo unspecified)
inactive: Potency (Hek293T) | Potency (JEG-3) | Potency (OV90) | Potency (PA-1) | Potency (Tov-21-G) | Potency (Tov112D)

COc1cc(C)c(C(=O)O[C@H]2[C@@H](O)[C@H](n3ccc(=O)[nH]c3=O)O[C@@H]2CO)c(OC)c1
inactive: Potency (Hek293T) | Potency (JEG-3) | Potency (OV90) | Potency (PA-1) | Potency (Tov-21-G) | Potency (Tov112D)

CCc1c(CC(N)=O)c2cc(OCCCP(=O)(O)O)ccc2n1Cc1ccccc1
inactive: Potency (Hek293T) | Potency (JEG-3) | Potency (OV90) | Potency (PA-1) | Potency (Tov-21-G) | Potency (Tov112D)

CCCCN(CCCC)C(=O)CN1C[C@H](c2ccc3c(c2)OCO3)[C@@H](C(=O)O)[C@@H]1c1ccc(OC)cc1
inactive: Potency (Hek293T) | Potency (JEG-3) | Potency (OV90) | Potency (PA-1) | Potency (Tov-21-G) | Potency (Tov112D)

CC1CCC23COC(=O)C2=CC(O)CC3C1(C)CCC1=CC(=O)OC1O (stereo unspecified)
inactive: Potency (Hek293T) | Potency (JEG-3) | Potency (OV90) | Potency (PA-1) | Potency (Tov-21-G) | Potency (Tov112D)

COC1=CC(=O)O[C@@H](/C=C/c2ccccc2)[C@@H]1O
inactive: Potency (Hek293T) | Potency (JEG-3) | Potency (OV90) | Potency (PA-1) | Potency (Tov-21-G) | Potency (Tov112D)

COc1cc(/C=C/C(=O)OC(C)(C)C(OC2OC(CO)C(O)C(O)C2O)C(=O)OCc2ccc(OC3OC(CO)C(O)C(O)C3O)cc2)ccc1O (stereo unspecified)
inactive: Potency (Hek293T) | Potency (JEG-3) | Potency (OV90) | Potency (PA-1) | Potency (Tov-21-G) | Potency (Tov112D)

CC(=O)O[C@@H]1[C@H](O[C@@H]2OC[C@](O)(CO)[C@H]2O)[C@@H](O[C@@H]2O[C@@H](C)[C@H](O)[C@@H](O)[C@H]2O)[C@H](OC(=O)[C@]23CCC(C)(C)C[C@H]2C2=CCC4[C@@]5(C)C[C@H](O)[C@H](O[C@@H]6O[C@H](C(=O)O)[C@@H](O)[C@H](O)[C@H]6O)[C@@](C)(C(=O)O)C5CC[C@@]4(C)[C@]2(C)CC3)O[C@@H]1C (stereo partly specified)
inactive: activity change, negative = cytotoxicity (Hek293T) 9.21% [at 11.6 µM] | activity change, negative = cytotoxicity (JEG-3) 0.39% [at 11.6 µM] | activity change, negative = cytotoxicity (OV90) 0.243% [at 11.6 µM] | activity change, negative = cytotoxicity (PA-1) -6.11% [at 11.6 µM] | activity change, negative = cytotoxicity (Tov-21-G) 1.94% [at 11.6 µM] | activity change, negative = cytotoxicity (Tov112D) 2.89% [at 11.6 µM]

CC/C=C/CC1=C(CCCCCCCC(=O)O)CCC1=O
inactive: Potency (Hek293T) | Potency (JEG-3) | Potency (OV90) | Potency (PA-1) | Potency (Tov-21-G) | Potency (Tov112D)

COC(=O)C1C(CC(C)=O)C=CC(O)C12Oc1cc(C)cc(O)c1C2=O (stereo unspecified)
inactive: Potency (Hek293T) | Potency (JEG-3) | Potency (OV90) | Potency (PA-1) | Potency (Tov-21-G) | Potency (Tov112D)

COC1CCCC/C(C)=C/C2C=C(C)C(C)C3C(CC(C)C)NC(=O)C23C(=O)C1 (stereo unspecified)
inactive: Potency (Hek293T) | Potency (JEG-3) | Potency (OV90) | Potency (PA-1) | Potency (Tov-21-G) | Potency (Tov112D)

COc1ccc2cc(OCC3(C(=O)O)CN(C(=O)c4ccc(F)cc4)C3)ccc2c1
inactive: Potency (Hek293T) | Potency (JEG-3) | Potency (OV90) | Potency (PA-1) | Potency (Tov-21-G) | Potency (Tov112D)

O=C(c1ccc(F)cc1)C1CCN(CCn2c(=O)nc3n(c2=O)CCCC3)CC1
inactive: Potency (Hek293T) | Potency (JEG-3) | Potency (OV90) | Potency (PA-1) | Potency (Tov-21-G) | Potency (Tov112D)

O=C(/C=C/c1c(C(=O)O)[nH]c2cc(Cl)cc(Cl)c12)Nc1ccccc1
inactive: Potency (Hek293T) | Potency (JEG-3) | Potency (OV90) | Potency (PA-1) | Potency (Tov-21-G) | Potency (Tov112D)

O=S(=O)(NC1CCNCC1)c1cc(S(=O)(=O)c2ccccc2)ccc1C(F)(F)F
inactive: Potency (Hek293T) | Potency (JEG-3) | Potency (OV90) | Potency (PA-1) | Potency (Tov-21-G) | Potency (Tov112D)

COc1cc(/C=C/C(=O)O[C@H]2[C@H](O)[C@@H](CO)O[C@@]2(CO)O[C@H]2O[C@H](COC(=O)c3ccc(O)cc3)[C@@H](O)[C@H](O)[C@H]2O)cc(OC)c1OC
inactive: Potency (Hek293T) | Potency (JEG-3) | Potency (OV90) | Potency (PA-1) | Potency (Tov-21-G) | Potency (Tov112D)

CCC(C)C(=O)O[C@@H]1[C@@H](O)[C@@H](O[C@H]2O[C@H](CO)[C@@H](O)[C@H](O)[C@H]2O)O[C@H](CO)[C@H]1O (stereo partly specified)
inactive: Potency (Hek293T) | Potency (JEG-3) | Potency (OV90) | Potency (PA-1) | Potency (Tov-21-G) | Potency (Tov112D)

COC(=O)C1=COC(OC2OC(CO)C(O)C(O)C2O)C2C1CC(OC(=O)C(O)CC(=O)O)C2C (stereo unspecified)
inactive: Potency (Hek293T) | Potency (JEG-3) | Potency (OV90) | Potency (PA-1) | Potency (Tov-21-G) | Potency (Tov112D)
